Screening data (PubChem BioAssay)
GCN5L2 inh: qHTS Assay for Inhibitors of GCN5L2. actives 0.21% (n = 390,000). Histone acetyltransferase KAT2A (Homo sapiens), Q92830. Potency, µM (doses to about 58.9 µM), inactives show at the highest dose activity change, negative = inhibition, usual class: inhibitors. GCN5L2 HAT assay, ThioGlo1 CoA-SH fluorescence; note: % is set by controls: 0 for no effect and ±100 for the full control effect
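Enzyme at 20nM final was mixed with library compounds for 15 min at room temperature. Peptide H3(1-25) at 75uM, acetyl-CoA at 70uM and ThioGlo1 at 50uM were then added. Plates were read immediately and after 20 min (Ex340nm/Em540nm).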
PKM2 act: qHTS Assay for Activators of Human Muscle isoform 2 Pyruvate Kinase. Pyruvate kinase PKM (Homo sapiens), P14618. purified PKM2, Kinase-Glo ATP luminescence, activation; response scale: 0% is enzyme alone, no compound. Potency, µM (highest dose often 57.5 µM), for inactives: at the top dose activation, actives largely listed as activators. actives 0.34% (n = 260,000); note: % is set by controls: 0 for no effect and ±100 for the full control effect; nearly all actives have a fitted effect of over 55% in size
Target sequence (P14618 whole entry, looked up, canonical isoform): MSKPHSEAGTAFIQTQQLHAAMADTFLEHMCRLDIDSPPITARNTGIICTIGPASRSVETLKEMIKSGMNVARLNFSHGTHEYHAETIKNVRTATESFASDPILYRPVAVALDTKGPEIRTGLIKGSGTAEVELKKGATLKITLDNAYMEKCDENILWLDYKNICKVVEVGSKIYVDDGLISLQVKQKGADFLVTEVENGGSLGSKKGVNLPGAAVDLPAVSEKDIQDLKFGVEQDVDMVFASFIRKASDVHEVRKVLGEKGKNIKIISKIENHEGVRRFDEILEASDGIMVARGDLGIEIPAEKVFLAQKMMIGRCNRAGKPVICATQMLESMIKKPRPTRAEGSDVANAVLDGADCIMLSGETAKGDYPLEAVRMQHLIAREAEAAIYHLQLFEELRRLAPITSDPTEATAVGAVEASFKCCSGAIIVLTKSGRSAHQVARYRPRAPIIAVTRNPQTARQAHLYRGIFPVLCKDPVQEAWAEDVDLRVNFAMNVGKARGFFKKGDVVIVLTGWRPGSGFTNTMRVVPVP
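Purified hPK-M2 (>95% pure) converted ADP (0.1 mM final) to ATP with 0.5 mM PEP in 50 mM imidazole pH7.2, KCl, MgCl2, Tween 20, BSA; 1 h at room temperature. ATP detected by Kinase-Glo luminescence.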
GLS inh: qHTS for Inhibitors of Glutaminase (GLS). Glutaminase kidney isoform, mitochondrial (Homo sapiens), O94925. GLS enzymatic activity, qHTS titration. Potency, µM (series often up to 45.5 µM), for inactives: top-dose activity change, negative = inhibition, actives largely listed as inhibitors. actives 0.21% (n = 410,000). AID 624170, 2012; note: % is set by controls: 0 for no effect and ±100 for the full control effect
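Human kidney-isoform GLS in 45 mM KH2PO4 pH 8.2, 0.02% Tween-20, with compound, started with 1mM L-Glutamine (added stock). Glutamate oxidase/HRP/Amplex red coupled fluorescence read at start and after 30 min at RT.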
Mito fusion act: qHTS Assay for Small Molecule Inhibitors of Mitochondrial Division or Activators of Mitochondrial Fusion. S. cerevisiae fusion-defective mutant growth rescue, CellTiterGlo 48 h. Potency, µM (highest dose often 46.1 µM), for the others: at the top dose growth rescue (activation), most hits filed as activators. actives 0.23% (n = 320,000). AID 485298, 2010; note: % of control where 0% means no effect; nearly all actives have a fitted effect of over 45% in size
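Compounds are tested for their ability to restore growth of mitochondrial fusion-defective yeast strains at non-permissive 37C in YPEG medium over 48 hours. Viability is quantified by luciferase luminescence.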
PLK1 PBD block: qHTS for Inhibitors of PLK1-PDB (polo-like kinase 1 - polo-box domain): Primary Screen. Serine/threonine-protein kinase PLK1 (Homo sapiens), P53350. Plk1 PBD binding of FITC phosphopeptide, fluorescence polarization. Potency, µM, for inactives: max response, negative = inhibition, usual class: inhibitors. actives 2.8% (n = 360,000); note: series mostly up to about 57 µM; % is set by controls: 0 for no effect and ±100 for the full control effect; nearly all actives have a fitted effect of over 65% in size
VDR inh: Inhibitors of the vitamin D receptor (VDR): qHTS. Vitamin D3 receptor (Homo sapiens), P11473. VDR-SRC2-3 peptide fluorescence polarization, 2 h. Potency, µM, inactives show max response, negative = inhibition, actives largely listed as inhibitors. actives 0.93% (n = 400,000). AID 504847, 2011; note: % is set by controls: 0 for no effect and ±100 for the full control effect
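The screen uses fluorescence polarization to detect compounds that interfere with recruitment of the SRC2-3 coactivator peptide to VDR; plates are read after 2 h at room temperature.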
An asterisk follows results filed as active; ! = not active in a repeat; [ ] = dose if it differs, or a comment. This is a sample that favours compounds with a hit; in the whole collection about 3.4% have one here. Calls come from the whole dose curve; as a rule, active = well fitted curve in the direction sought with a large enough effect; inconclusive = small, poorly fitted or top-dose-only effect, or another doubt; inactive = no such curve, though single readings can be large; an effect the other way counts as inactive or inconclusive. Potency is the fitted concentration of half-maximal effect.

`CCCSc1nc2c([nH]1)c(=O)n(C)c(=S)n2C` gave GLS inh 19.2%, PLK1 PBD block -1.2% and VDR inh 2.8%.
For N#C/C(=C\c1ccncc1)c1nc2ccccc2[nH]1 the results were GCN5L2 inh -23.2%, GLS inh 0.0%, Mito fusion act -5.0%, PLK1 PBD block -2.3% and VDR inh -0.1%.
`Cc1ccc(S(=O)(=O)N2CCN(C(=O)CSc3ccc(Cl)cc3)CC2)cc1` gave GCN5L2 inh -9.0%, PKM2 act 14.1µM*, GLS inh 4.9%, Mito fusion act 24.6%, PLK1 PBD block -15.1% and VDR inh -1.1%.
For CCc1nc(-c2cc(S(=O)(=O)N3CCN(c4ccccc4F)CC3)ccc2OC)no1 the results were GCN5L2 inh -4.7%, GLS inh 6.7% and VDR inh -2.1%.
Screening COc1cccc(NC(=O)c2ccc3c(O)c(S(=O)(=O)c4ccccc4)c(=O)[nH]c3c2)c1 returned GCN5L2 inh -5.8%, GLS inh 16.7%, Mito fusion act -16.9%, PLK1 PBD block 23.8µM* and VDR inh inconclusive.
O=C(O)CN1C(=O)/C(=C\c2ccccc2OCc2ccccc2)SC1=S was read as GLS inh -2.6% and PLK1 PBD block inconclusive.
COc1ccc(/C=C(/C(=O)c2cccs2)N2C=CC=CC2=C(C#N)C#N)cc1 was read as GCN5L2 inh -18.2%, PKM2 act 10.4%, GLS inh inconclusive, Mito fusion act 5.8%, PLK1 PBD block 5.97µM* and VDR inh inconclusive.
Screening O=C(Nc1ccc(Cl)cc1)Nc1cnccn1 returned GCN5L2 inh -13.4%, PKM2 act -9.1%, GLS inh 8.5%, Mito fusion act 7.0%, PLK1 PBD block 29.9µM* and VDR inh 3.8%.
CCOC(=O)c1sc(NC(=O)c2cc(-c3ccccc3)nc3ccccc23)c(C#N)c1C was read as GCN5L2 inh inconclusive, PKM2 act -5.8%, GLS inh 32.7%, Mito fusion act -1.0%, PLK1 PBD block 2.99µM* and VDR inh -19.0%.
For CC(/C=N/NC(=O)c1cc(-c2ccc(C)o2)[nH]n1)=C\c1ccccc1 the results were GCN5L2 inh 0.9%, PKM2 act -0.4%, GLS inh -0.9%, Mito fusion act 0.7%, PLK1 PBD block -18.9% and VDR inh -4.3%.
For CSc1nc(N)nc(SCCS(=O)(=O)c2ccc(Cl)cc2)c1C#N the results were GCN5L2 inh -9.8%, PKM2 act inconclusive, GLS inh -2.4%, Mito fusion act inconclusive, PLK1 PBD block -2.3% and VDR inh 19.7%.
`CC(C)Cn1c(=S)[nH]c2cc(Cl)ccc21` gave GCN5L2 inh -6.7%, PKM2 act -0.5%, GLS inh 29.0%, Mito fusion act -24.7%, PLK1 PBD block 23.8µM* and VDR inh -17.3%.
Screening CN(Cc1ccccc1)C(=S)Nc1cccnc1 returned GCN5L2 inh -6.2%, PKM2 act -1.8%, GLS inh -8.3%, Mito fusion act -5.6%, PLK1 PBD block 21.2µM* and VDR inh -14.9%.
For CN(C)/N=C/c1ccc(Sc2ccccc2[N+](=O)[O-])o1 the results were GCN5L2 inh -11.8%, PKM2 act 2.4%, GLS inh 25.8%, Mito fusion act 6.9%, PLK1 PBD block 5.97µM* and VDR inh -18.3%.
For Nc1cccc2c1C(=O)N(C(=O)c1cccc(S(=O)(=O)N3CCCCCC3)c1)C2=O the results were GCN5L2 inh -4.3%, PKM2 act 4.1%, GLS inh 51.0%, Mito fusion act 0.8%, PLK1 PBD block 3.16µM* and VDR inh inconclusive.
For CCOC(=O)n1c(=O)n(Cc2cccc(C)c2)c2ccccc21 the results were GCN5L2 inh -6.3%, PKM2 act 0.8%, GLS inh -19.7%, Mito fusion act 1.5%, PLK1 PBD block 11.9µM* and VDR inh inconclusive.
For C=CCOC(=O)NC(c1ccc(F)c(F)c1)C(C(=O)CCl)C(=O)OC (stereo not drawn) the results were VDR inh 44.7µM*.
Screening O=C(c1cc(O)c(O)c([N+](=O)[O-])c1)c1ccccc1F returned GCN5L2 inh inconclusive, GLS inh 54.2%, Mito fusion act 18.4µM*!, PLK1 PBD block -10.9% and VDR inh -10.7%.
For O=C(CSc1nc2ccccc2c(=O)n1CC1CCCO1)NCCc1ccccc1 (stereo not drawn) the results were GCN5L2 inh -14.9%, GLS inh -14.5%, Mito fusion act 8.3%, PLK1 PBD block -5.8% and VDR inh 5.7%.
For CCCCC(CC)CN=C(N)NC(N)=NCCCCCCN=C(N)NC(N)=NCC(CC)CCCC (stereo not drawn) the results were GCN5L2 inh -20.7%, GLS inh 15.8µM*, Mito fusion act -34.6%, PLK1 PBD block inconclusive and VDR inh 4.6%.
O=C(Cc1ccccc1)Nc1ccc2c(c1)OC1(CCCC1)O2 was read as GCN5L2 inh -3.7%, GLS inh -2.0%, Mito fusion act 8.4%, PLK1 PBD block 0.5% and VDR inh -8.4%.
`Nc1nc(NCc2ccc(F)cc2)c2[nH]cnc2n1` gave VDR inh 8.9%.
`CC1CCC(=O)N(CCC#N)CC1` (stereo not drawn) gave GCN5L2 inh 1.6%, PKM2 act -1.0%, GLS inh 0.3%, Mito fusion act -0.9%, PLK1 PBD block -12.0% and VDR inh -0.6%.
